Source: PubChem BioAssay AID1210 (NMMLSC, 2008)
Activity calls are given as the source filed them.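 Rule for the calls: active = blocks over 70% of labeled estradiol binding at 10 µM, or over a set limit at 100 nM; inactive = the rest.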

Target: Estrogen receptor beta (Homo sapiens) (UniProt Q92731)
Test: displacement of fluorescent estrogen from ERbeta – cell-based, Cos7 ERbeta-GFP, flow cytometry, primary screen (AID 1210);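 note: 0% = DMSO vehicle wells and 100% = complete loss of labeled estradiol signal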
Conditions: fluorescent estrogen binding, stronger effect = higher value
[1] = ligand binding inhibition, at 0.1 µM

Sequence of Estrogen receptor beta (Homo sapiens) (Q92731 whole entry, looked up): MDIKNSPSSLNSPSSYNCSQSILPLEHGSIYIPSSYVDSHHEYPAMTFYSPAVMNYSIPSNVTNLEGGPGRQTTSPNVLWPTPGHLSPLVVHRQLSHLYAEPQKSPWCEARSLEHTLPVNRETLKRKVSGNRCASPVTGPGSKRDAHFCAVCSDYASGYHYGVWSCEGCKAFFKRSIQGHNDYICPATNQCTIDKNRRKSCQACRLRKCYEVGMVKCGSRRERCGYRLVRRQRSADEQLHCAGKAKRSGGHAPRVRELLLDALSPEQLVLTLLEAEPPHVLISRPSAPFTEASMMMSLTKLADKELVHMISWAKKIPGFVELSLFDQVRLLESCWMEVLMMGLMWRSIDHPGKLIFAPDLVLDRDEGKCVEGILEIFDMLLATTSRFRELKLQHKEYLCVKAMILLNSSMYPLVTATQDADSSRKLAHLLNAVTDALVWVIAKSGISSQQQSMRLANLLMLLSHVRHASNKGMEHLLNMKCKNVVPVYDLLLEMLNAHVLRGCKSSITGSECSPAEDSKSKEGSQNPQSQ

Row | SMILES | inhibition (at 10 µM) | inhibition [1] [%]
1 | COC1=C/C(=C/c2c(N)n3cc(C)sc3nc2=O)C=CC1=O | 62% (inactive) | 7
2 | O=S(=O)(/N=C(/Sc1ccccc1)c1ccccc1)c1ccccc1 | 32% (inactive) | 20
3 | Cc1ccc(S(=O)(=O)N2CCCCC2)cc1C(=O)Nc1ncn[nH]1 | 13% (inactive) | 23
4 | O=C(CSc1nnc(Nc2ccccc2F)s1)NCc1ccco1 | 4% (inactive) | 48
5 | COc1ccc(NC(=O)C(NC(=O)c2ccc(=O)[nH]c2)c2ccc(C)cc2)cc1 (stereo unspecified) | 52% (inactive) | 12
6 | Cc1cc2n(c1)CCn1c(C)ccc1-2 | 17% (inactive) | 31
7 | Brc1cc2c(cc1C1Nc3ccccc3C3C=CCC31)OCO2 (stereo unspecified) | 20% (inactive) | 25
8 | COc1ccc(N=C2NC(=O)S/C2=C\c2ccc(N(C)C)cc2)cc1 | 59% (inactive) | 4
9 | COc1cc(NC(=O)c2cccs2)c(C(=O)OCC(=O)NCc2ccco2)cc1OC | 41% (inactive) | 47
10 | O=S(=O)(NCC(O)COCc1ccco1)c1cccs1 (stereo unspecified) | 12% (inactive) | 20
11 | O=C(Cn1c(=O)n(Cc2ccco2)c(=O)c2c3c(sc21)CCCCC3)Nc1ccccc1 | 37% (inactive) | 39
12 | C/C(N)=C(/C#N)C(=O)CSc1nnc(-c2ccc(OC(F)F)cc2)o1 | 37% (inactive) | 23
13 | O=C1CC(=O)N2N=C(c3ccc([N+](=O)[O-])cc3)SC2=N1 | 45% (inactive) | 19
14 | NNc1nc2sc3c(c2c(=O)[nH]1)CCc1ccccc1-3 | 23% (inactive) | 37
15 | Cc1ccc(-c2csc(NC(=O)c3ccno3)n2)cc1 | 40% (inactive) | 28
16 | CC1(C)OC(C)(C)/C(=C/Nc2ccc(O)cc2)C1=O | 58% (inactive) | 58
17 | O=C(O)c1cc(-c2ccc(O)cc2)nc2ccccc12 | 57% (inactive) | 8
18 | CCO/C([O-])=N/c1c[n+](N2CCOCC2)no1 | 21% (inactive) | 44
19 | CCn1c(SCC(=O)Nc2ccc3c(c2)oc2ccccc23)nnc1-c1ccc(N)cc1 | 56% (inactive) | 18
20 | O=c1oc2ccccc2n1CCn1c2ccccc2c2nc3ccccc3nc21 | 70% (inactive) | 18
21 | Oc1ccc(/C=C/c2nc(-c3ccccc3O)n(-c3ccccc3)n2)cc1 | 44% (inactive) | 31

Row | SMILES | inhibition (at 10 µM) | inhibition [1] [%]
22 | Nc1ccc(-c2nc3c(Cl)c(N)ccc3[nH]2)cc1 | 66% (inactive) | 32
23 | COc1ccc2c(c1)c(=O)oc1cc(OCC(=O)NC3CCCCC3)ccc12 | 31% (inactive) | 22
24 | COc1ccc(OC)c(N2C(=O)[C@@H]3C(c4ccccc4Cl)=NO[C@@H]3C2=O)c1 | 52% (inactive) | 30
25 | COc1ccc(C2CC(c3ccccc3)=NN2c2ccc(N)cc2)cc1 (stereo unspecified) | 69% (inactive) | 23
26 | COc1ccc(-c2nnc(-c3cc4c(ccc5ccccc54)oc3=O)o2)cc1 | 33% (inactive) | 6
27 | COc1cccc(NS(=O)(=O)c2ccc3c(c2)C2C=CCC2C(c2ccc(C(=O)O)cc2)N3)c1 (stereo unspecified) | 0% (inactive) | 9
28 | COc1ccc(NC(=O)c2ccco2)cc1N | 69% (inactive) | 17
29 | CCCC1=NN2C(=N)/C(=C\c3ccc(SCc4ccco4)o3)C(=O)N=C2S1 | 13% (inactive) | 17
30 | O=C(Cc1coc2cc3c(cc12)CCC3)OCc1cc(=O)n2c(n1)sc1ccccc12 | 56% (inactive) | 14
31 | O=C(CSc1ccc(Cl)cc1)c1ccco1 | 14% (inactive) | 53
32 | CCOC(=O)C1CCCN(C(=O)c2cc3ncc(Br)cn3n2)C1 (stereo unspecified) | 0% (inactive) | 26
33 | O=C1c2ccccc2C(=O)N1/N=C/c1ccc(O)c(O)c1 | 58% (inactive) | 54
34 | CN(c1ccccc1C(=O)O)S(=O)(=O)c1ccc2c3c(cccc13)C(=O)N2 | 0% (inactive) | 6
35 | COc1ccc(Cl)cc1NC(=O)c1ocnc1C | 50% (inactive) | 3
36 | O=C(Nc1cccc(-c2cnc3ccccc3n2)c1)c1cccc(NC(=O)c2ccco2)c1 | 58% (inactive) | 43
37 | Nc1ccc2nc(-c3cccs3)[nH]c2c1 | 50% (inactive) | 34
38 | Nc1ccc(-c2cc(-c3cccc(N)c3)nc(-c3ccccc3)n2)cc1 | 39% (inactive) | 27
39 | Cc1c(Cl)cccc1NS(=O)(=O)c1ccc2c(c1)C1C=CCC1C(c1ccc(C(=O)O)cc1)N2 (stereo unspecified) | 2% (inactive) | 12
40 | Cc1oc2c(C)c(O)ccc2c(=O)c1-c1ccc2ccccc2n1 | 15% (inactive) | 54
41 | CC(O)C1CCC2C3CC[C@H]4CC(O)CCC4(C)C3CC3(OCCO3)C12C (stereo partly specified) | 18% (inactive) | 13
42 | COc1cccc(-c2[nH]nc3c2C(c2ccoc2)C(C#N)=C(N)O3)c1 (stereo unspecified) | 54% (inactive) | 29

Row | SMILES | inhibition (at 10 µM) | inhibition [1] [%]
43 | Oc1ccc(-c2nnc(-c3ccccc3)c(-c3ccccc3)n2)cc1 | 38% (inactive) | 25
44 | O=C1C(c2ccnc3ccccc23)=C(O)c2ccccc21 | 60% (inactive) | 18
45 | CCOC(=O)Cc1cc(=O)n2[nH]c(-c3ccc(C)cc3)cc2n1 | 19% (inactive) | 15
46 | Oc1ccccc1C1=Nc2ccccc2N=C(c2cccs2)C1 | 19% (inactive) | 17
47 | CC(=O)Nc1nonc1-c1nc2ccccc2n1N(C(C)=O)C(C)=O | 35% (active) | 70
48 | Cc1ccc(Oc2cc(N3CCOCC3)nc(-c3ccccc3)n2)cc1 | 35% (inactive) | 15
49 | Oc1ccc(-c2nc3ccc4ccccc4c3c3c2CCC3)cc1O | 71% (active) | 47
50 | CCOC(=O)C1=C(C)NC(=O)NC1c1ccco1 (stereo unspecified) | 11% (inactive) | 15
51 | CCCCCc1nnc(NC(=O)Cc2cccs2)s1 | 18% (inactive) | 5
52 | O=C1OC(c2ccc(O)cc2)(c2ccc(O)cc2)c2ccccc21 | 51% (inactive) | 11
53 | O=c1cc(-c2ccccc2Cl)oc2c(Br)ccc(O)c12 | 33% (inactive) | 19
54 | O=C(Nc1cccc(-c2cn3cccnc3n2)c1)c1ccc2c(c1)OCO2 | 26% (inactive) | 48
55 | O=C(CSc1nc(C2CCCCC2)n(-c2ccccc2)n1)NCC(F)(F)F | 0% (inactive) | 21
56 | Cc1ccc(S(=O)(=O)Cc2ccc(C(=O)O)o2)cc1 | 54% (inactive) | 27
57 | Cc1ccc(C(=O)Nc2nc(-c3cccnc3)cs2)o1 | 15% (inactive) | 43
58 | CC(=O)N1c2ccc3ccccc3c2C2C=CCC2C1c1ccc(Br)cc1 (stereo unspecified) | 8% (inactive) | 3
59 | Cc1c2cc(O)c(=O)cc-2oc2cc(O)c(O)cc12 | 67% (inactive) | 22
60 | C/C(N)=C(/C#N)C(=O)CSc1nnc(Nc2ccccc2C)s1 | 44% (inactive) | 13
61 | CC1(C)Cc2c(sc3c4nnnn4c4nnnn4c23)CO1 | 23% (inactive) | 40
62 | CN1C(=O)CSc2ccc(NC(=O)N3CCC(N4CCCCC4)CC3)cc21 | 30% (inactive) | 19
63 | O=C1c2ccccc2NC(c2ccc(O)cc2)N1/N=C/c1ccc(O)cc1 (stereo unspecified) | 71% (active) | 1
